How the values were obtained:
Test in all cases: DAPPL (digital affinity profiling via proximity ligation, sequencing); 10 mM Tris-HCl pH 7.5, 50 mM NaCl, 1 mM DTT, 4% glycerol, room temperature, 30 min; GST-TFs on glutathione beads, 16-mer random dsDNA library, 0.1% formaldehyde crosslink after washing; high values mean tight binding
Conditions in all cases: protein: recombinant; tags: N-terminal GST; dsDNA, one strand shown
[1] = biological target: T1, FLI1 (Homo sapiens, UniProt Q01543 1-452)
T1 sequence: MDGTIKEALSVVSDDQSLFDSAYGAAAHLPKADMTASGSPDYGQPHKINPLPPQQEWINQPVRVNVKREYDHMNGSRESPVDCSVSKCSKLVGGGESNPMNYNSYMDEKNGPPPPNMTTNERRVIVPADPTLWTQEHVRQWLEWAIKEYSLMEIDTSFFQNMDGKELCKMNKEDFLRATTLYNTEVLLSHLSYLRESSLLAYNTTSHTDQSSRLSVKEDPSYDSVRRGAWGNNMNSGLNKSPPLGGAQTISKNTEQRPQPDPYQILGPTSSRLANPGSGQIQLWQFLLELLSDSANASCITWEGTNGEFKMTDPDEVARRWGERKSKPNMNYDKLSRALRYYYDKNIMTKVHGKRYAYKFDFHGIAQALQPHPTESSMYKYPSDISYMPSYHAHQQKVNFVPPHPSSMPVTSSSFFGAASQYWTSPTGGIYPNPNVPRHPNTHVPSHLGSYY
In short: (§1)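 Each value of binding signal is a hexamer's read frequency for a factor divided by the same hexamer's frequency in the tag-only sample. Barcoded, bead-captured GST fusions of human transcription factors made in yeast were pooled with that sample and incubated with 200 nmole of a random double-stranded 16-mer DNA library in Tris/NaCl/DTT/glycerol buffer at room temperature for 30 min. Washing, 0.1% formaldehyde crosslinking, proximity ligation, PCR and Illumina NextSeq500 sequencing followed.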

[2] = biological target: T2, ELK1 (Homo sapiens, UniProt P19419 1-428)
T2 sequence: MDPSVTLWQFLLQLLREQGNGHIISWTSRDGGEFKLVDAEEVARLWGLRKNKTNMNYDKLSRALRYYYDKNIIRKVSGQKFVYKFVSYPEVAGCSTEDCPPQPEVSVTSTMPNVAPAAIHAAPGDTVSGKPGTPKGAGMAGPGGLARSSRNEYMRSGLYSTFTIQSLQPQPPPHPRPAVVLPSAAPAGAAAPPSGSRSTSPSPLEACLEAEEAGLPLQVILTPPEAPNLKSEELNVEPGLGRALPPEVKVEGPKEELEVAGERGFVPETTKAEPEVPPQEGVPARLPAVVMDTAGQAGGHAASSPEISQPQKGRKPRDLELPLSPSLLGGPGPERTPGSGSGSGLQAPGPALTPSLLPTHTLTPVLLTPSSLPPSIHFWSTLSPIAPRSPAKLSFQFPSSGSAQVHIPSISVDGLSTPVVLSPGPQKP
In short: as §1

[3] = biological target: T3, GABPA (Homo sapiens, UniProt Q06546 1-454)
T3 sequence: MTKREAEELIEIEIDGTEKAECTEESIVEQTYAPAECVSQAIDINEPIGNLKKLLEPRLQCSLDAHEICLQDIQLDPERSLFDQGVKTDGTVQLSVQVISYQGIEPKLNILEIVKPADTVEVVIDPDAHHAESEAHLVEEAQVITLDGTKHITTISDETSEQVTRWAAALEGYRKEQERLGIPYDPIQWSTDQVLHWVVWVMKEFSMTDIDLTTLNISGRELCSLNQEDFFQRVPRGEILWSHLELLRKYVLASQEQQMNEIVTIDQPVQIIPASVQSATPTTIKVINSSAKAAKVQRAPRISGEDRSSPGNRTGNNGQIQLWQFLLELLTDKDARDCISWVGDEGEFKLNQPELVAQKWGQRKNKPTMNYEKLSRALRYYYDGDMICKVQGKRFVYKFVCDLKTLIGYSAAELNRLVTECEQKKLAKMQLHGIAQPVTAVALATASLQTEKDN
In short: as §1

[4] = biological target: T4, ERG (Homo sapiens, UniProt P11308 1-479)
T4 sequence: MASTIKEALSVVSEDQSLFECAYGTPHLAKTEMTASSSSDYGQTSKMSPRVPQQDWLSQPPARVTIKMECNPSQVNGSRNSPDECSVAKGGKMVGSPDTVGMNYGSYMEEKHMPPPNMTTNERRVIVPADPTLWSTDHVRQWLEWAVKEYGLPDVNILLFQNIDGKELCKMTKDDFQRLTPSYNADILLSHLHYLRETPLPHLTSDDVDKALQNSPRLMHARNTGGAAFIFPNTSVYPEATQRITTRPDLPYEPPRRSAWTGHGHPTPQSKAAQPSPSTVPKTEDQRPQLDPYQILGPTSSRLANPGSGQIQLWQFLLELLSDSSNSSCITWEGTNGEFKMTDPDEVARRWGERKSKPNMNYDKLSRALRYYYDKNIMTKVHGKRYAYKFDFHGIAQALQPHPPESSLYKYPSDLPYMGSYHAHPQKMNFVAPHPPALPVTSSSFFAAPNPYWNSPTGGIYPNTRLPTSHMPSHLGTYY
In short: as §1

[5] = biological target: ELF1 (Homo sapiens, UniProt P32519 1-619)
In short: as §1

[6] = biological target: T5, EHF (Homo sapiens, UniProt Q9NZC4 1-300)
T5 sequence: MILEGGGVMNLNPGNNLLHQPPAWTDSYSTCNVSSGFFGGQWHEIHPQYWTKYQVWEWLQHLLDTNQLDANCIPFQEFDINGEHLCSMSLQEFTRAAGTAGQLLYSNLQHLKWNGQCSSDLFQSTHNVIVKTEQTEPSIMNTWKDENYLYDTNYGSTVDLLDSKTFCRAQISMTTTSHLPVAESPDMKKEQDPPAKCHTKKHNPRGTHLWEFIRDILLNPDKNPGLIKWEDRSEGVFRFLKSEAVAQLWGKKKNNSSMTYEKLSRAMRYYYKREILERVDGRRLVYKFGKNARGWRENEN
In short: as §1

[7] = biological target: SPI1 (Homo sapiens, UniProt P17947 1-270)
In short: as §1

[8] = biological target: SPIB (Homo sapiens, UniProt Q01892 1-262)
In short: as §1

[9] = biological target: T6, ELK3 (Homo sapiens, UniProt P41970 1-407)
T6 sequence: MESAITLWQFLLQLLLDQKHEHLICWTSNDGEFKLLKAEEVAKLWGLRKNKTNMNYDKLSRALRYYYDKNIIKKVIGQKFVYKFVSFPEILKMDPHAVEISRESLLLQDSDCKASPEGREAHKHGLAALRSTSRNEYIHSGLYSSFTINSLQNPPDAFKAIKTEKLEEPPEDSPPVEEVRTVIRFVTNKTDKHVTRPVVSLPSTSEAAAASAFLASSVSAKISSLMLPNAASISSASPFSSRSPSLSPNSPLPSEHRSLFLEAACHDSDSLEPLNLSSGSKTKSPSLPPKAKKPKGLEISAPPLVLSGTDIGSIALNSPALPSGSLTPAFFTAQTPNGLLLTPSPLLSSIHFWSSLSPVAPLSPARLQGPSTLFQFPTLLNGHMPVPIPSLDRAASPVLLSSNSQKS
In short: as §1

Chain of ELF1 (P32519 whole entry): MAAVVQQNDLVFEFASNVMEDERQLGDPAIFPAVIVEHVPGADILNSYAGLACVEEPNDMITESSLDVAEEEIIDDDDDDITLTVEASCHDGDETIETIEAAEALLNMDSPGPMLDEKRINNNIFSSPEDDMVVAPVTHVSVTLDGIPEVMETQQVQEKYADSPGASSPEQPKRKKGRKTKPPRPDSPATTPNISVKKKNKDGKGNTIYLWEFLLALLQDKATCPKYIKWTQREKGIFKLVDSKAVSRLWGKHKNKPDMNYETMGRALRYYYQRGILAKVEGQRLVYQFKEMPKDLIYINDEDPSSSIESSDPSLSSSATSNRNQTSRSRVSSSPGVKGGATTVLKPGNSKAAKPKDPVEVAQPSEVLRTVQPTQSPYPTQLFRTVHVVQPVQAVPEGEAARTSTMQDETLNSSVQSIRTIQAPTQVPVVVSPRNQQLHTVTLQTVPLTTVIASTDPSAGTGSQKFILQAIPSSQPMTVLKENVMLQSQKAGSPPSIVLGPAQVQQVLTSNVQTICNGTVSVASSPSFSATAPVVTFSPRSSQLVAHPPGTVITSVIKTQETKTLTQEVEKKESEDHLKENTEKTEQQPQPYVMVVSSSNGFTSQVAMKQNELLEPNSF
Chain of SPIB (Q01892 whole entry): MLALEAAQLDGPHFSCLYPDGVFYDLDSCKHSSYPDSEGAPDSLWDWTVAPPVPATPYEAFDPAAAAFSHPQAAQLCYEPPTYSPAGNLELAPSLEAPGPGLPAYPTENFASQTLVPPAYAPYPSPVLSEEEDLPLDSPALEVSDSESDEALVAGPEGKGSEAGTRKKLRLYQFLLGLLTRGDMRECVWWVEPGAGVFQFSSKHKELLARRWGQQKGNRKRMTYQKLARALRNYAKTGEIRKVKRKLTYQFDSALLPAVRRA

Sequence	binding signal [1]	binding signal [2]	binding signal [3]	binding signal [4]	binding signal [5]	binding signal [6]	binding signal [7]	binding signal [8]	binding signal [9]
TGCGTT	1.04 fold enrichment (6-mer frequency, TF over GST control)	1.09 fold enrichment (6-mer frequency, TF over GST control)	1.17 fold enrichment (6-mer frequency, TF over GST control)	1.12 fold enrichment (6-mer frequency, TF over GST control)	1.12 fold enrichment (6-mer frequency, TF over GST control)	1.08 fold enrichment (6-mer frequency, TF over GST control)	1.1 fold enrichment (6-mer frequency, TF over GST control)	1.11 fold enrichment (6-mer frequency, TF over GST control)	1.13 fold enrichment (6-mer frequency, TF over GST control)
CGAAAG	1.15 fold enrichment (6-mer frequency, TF over GST control)	1.13 fold enrichment (6-mer frequency, TF over GST control)	1.08 fold enrichment (6-mer frequency, TF over GST control)	1.04 fold enrichment (6-mer frequency, TF over GST control)	1.09 fold enrichment (6-mer frequency, TF over GST control)	1.01 fold enrichment (6-mer frequency, TF over GST control)	1.16 fold enrichment (6-mer frequency, TF over GST control)	1.06 fold enrichment (6-mer frequency, TF over GST control)	
GCACCC	1.21 fold enrichment (6-mer frequency, TF over GST control)	1.25 fold enrichment (6-mer frequency, TF over GST control)	1.25 fold enrichment (6-mer frequency, TF over GST control)	1.17 fold enrichment (6-mer frequency, TF over GST control)	1.16 fold enrichment (6-mer frequency, TF over GST control)	1.01 fold enrichment (6-mer frequency, TF over GST control)	1.18 fold enrichment (6-mer frequency, TF over GST control)	1.2 fold enrichment (6-mer frequency, TF over GST control)	1.14 fold enrichment (6-mer frequency, TF over GST control)
AAAAGG	1.1 fold enrichment (6-mer frequency, TF over GST control)	1.05 fold enrichment (6-mer frequency, TF over GST control)	1.25 fold enrichment (6-mer frequency, TF over GST control)	1.13 fold enrichment (6-mer frequency, TF over GST control)	1.1 fold enrichment (6-mer frequency, TF over GST control)	1.1 fold enrichment (6-mer frequency, TF over GST control)	1.48 fold enrichment (6-mer frequency, TF over GST control)	1.1 fold enrichment (6-mer frequency, TF over GST control)	
TTGGGC	1.03 fold enrichment (6-mer frequency, TF over GST control)	1.07 fold enrichment (6-mer frequency, TF over GST control)	1.01 fold enrichment (6-mer frequency, TF over GST control)	1.07 fold enrichment (6-mer frequency, TF over GST control)	1.03 fold enrichment (6-mer frequency, TF over GST control)	1.1 fold enrichment (6-mer frequency, TF over GST control)	1.2 fold enrichment (6-mer frequency, TF over GST control)	1.1 fold enrichment (6-mer frequency, TF over GST control)	1.21 fold enrichment (6-mer frequency, TF over GST control)
CCGAGC	1.17 fold enrichment (6-mer frequency, TF over GST control)	1.25 fold enrichment (6-mer frequency, TF over GST control)	1.2 fold enrichment (6-mer frequency, TF over GST control)	1.11 fold enrichment (6-mer frequency, TF over GST control)	1.15 fold enrichment (6-mer frequency, TF over GST control)	1.12 fold enrichment (6-mer frequency, TF over GST control)	1.12 fold enrichment (6-mer frequency, TF over GST control)	1.19 fold enrichment (6-mer frequency, TF over GST control)	
ACTCGC	1.19 fold enrichment (6-mer frequency, TF over GST control)	1.14 fold enrichment (6-mer frequency, TF over GST control)	1.18 fold enrichment (6-mer frequency, TF over GST control)	1.09 fold enrichment (6-mer frequency, TF over GST control)	1.13 fold enrichment (6-mer frequency, TF over GST control)	1.11 fold enrichment (6-mer frequency, TF over GST control)	1.15 fold enrichment (6-mer frequency, TF over GST control)	1.12 fold enrichment (6-mer frequency, TF over GST control)	
GCTCGT	1.19 fold enrichment (6-mer frequency, TF over GST control)	1.16 fold enrichment (6-mer frequency, TF over GST control)	1.26 fold enrichment (6-mer frequency, TF over GST control)	1.12 fold enrichment (6-mer frequency, TF over GST control)	1.15 fold enrichment (6-mer frequency, TF over GST control)	1.14 fold enrichment (6-mer frequency, TF over GST control)	1.12 fold enrichment (6-mer frequency, TF over GST control)	1.16 fold enrichment (6-mer frequency, TF over GST control)	

— PMC7862700, “An all-to-all approach to the identification of sequence-specific readers for epigenetic DNA modifications on cytosine”
